IL-1B inflam inh = qHTS for Inhibitors of Inflammasome Signaling: IL-1-beta AlphaLISA Primary Screen; THP-1 LPS/ATP IL-1B secretion, AlphaLISA, 16 h; active compounds read low; AID 743279, 2014; 360,000 tested, 4.7% active; activity change, % at 57.5 µM; in the data active = activity change below about -50%; inconclusive = mostly about -30% to -49%; also: % is scaled to controls: 0 for no effect and ±100 for the full control effect
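THP-1 cells pretreated 1 hr with compounds (up to 57.5 uM final), then stimulated with LPS (250 ng/mL final) plus ATP (1.25 mM final); secreted IL-1B measured by AlphaLISA after 16 hr, decreased signal indicating inhibition.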
SW480 rereplic = A quantitative high throughput screen for small molecules that induce DNA re-replication in SW480 colon adenocarcinoma cells; 340,000 tested, 1.8% active; SW480 DNA re-replication, Hoechst DNA content imaging, 48 h; AID 624297, 2012; Potency, µM (highest dose often 46.1 µM), for inactives: top-dose re-replication activation, actives largely listed as activators; also: potency is read from the fitted curve at half-maximal effect; % of control where 0% means no effect; nearly all actives have a fitted effect of over 55% in size
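Image-based DNA-content assay: after two days of treatment, nuclei were labelled with the DNA dye Hoechst and imaged, and hits were compounds raising the count of nuclei showing high fluorescence intensity.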
MCF10A rerep = A quantitative high throughput screen for small molecules that induce DNA re-replication in MCF 10a normal breast cells; MCF 10A DNA re-replication, Hoechst nuclear intensity, 48 h; Potency, µM (series often up to 46.1 µM), inactives show top-dose activity, positive = re-replication, hits mostly activators; 350,000 tested, 2.9% active; also: potency is read from the fitted curve at half-maximal effect; % of control where 0% means no effect; nearly all actives have a fitted effect of over 50% in size
KB-3-1 cytotox = qHTS assay for MDR1-selective chemotherapeutics: Primary screen using the parental adenocarcinoma cell KB-3-1; KB-3-1 viability, CellTiter-Glo ATP luminescence, 72 h; Potency, µM (doses to about 46.1 µM), hits mostly cytotoxic; 400,000 tested, 1.4% active; AID 1347075, 2019; also: potency is read from the fitted curve at half-maximal effect; % is scaled to controls: 0 for no effect and ±100 for the full control effect; nearly all actives have a fitted effect of over 60% in size
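Parental KB-3-1 adenocarcinoma cells in phenol-red-free DMEM with 10% FBS were pin-treated with compounds at several concentrations, incubated 72 h at 37 °C, and viability read by CellTiter-Glo luminescence; concentration-effect curves were fitted after normalization.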
KB-V1 MDR tox = qHTS assay for MDR1-selective chemotherapeutics: Primary screen using the drug-selected MDR subline cells KB-V1. KB-V1 MDR cells viability, CellTiter-Glo, 72 h. Potency, µM (doses to about 46.1 µM), hits mostly cytotoxic. 400,000 tested, 3.4% active. AID 1347076, 2019; also: potency is read from the fitted curve at half-maximal effect; % is scaled to controls: 0 for no effect and ±100 for the full control effect; nearly all actives have a fitted effect of over 60% in size
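Cytotoxicity toward P-gp-expressing KB-V1 cells was determined as loss of CellTiter-Glo luminescence after 72 h at 37 degrees C. Compounds were tested in quantitative HTS format across a concentration range, with curves fitted to normalized data.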
Active calls of the source: *; i = inactive; ? = inconclusive; nt = no result given; [ ] = another dose, or the depositor's remark. An excerpt weighted towards active compounds, which were near 9.9% of everything screened. Unless noted, calls follow the shape of the dose curve; as a rule, active = well fitted curve in the direction sought with a large enough effect; inconclusive = small, poorly fitted or top-dose-only effect, or another doubt; inactive = no such curve, though single readings can be large; an effect the other way counts as inactive or inconclusive.

SMILES	IL-1B inflam inh	SW480 rereplic	MCF10A rerep	KB-3-1 cytotox	KB-V1 MDR tox
COc1ccc(Cl)cc1NC(=O)CN(C)CC(=O)Nc1ccc(C)cc1Br	-66.6*	-0.3%	?	i	?
Cn1c(=O)n(CC(=O)OCc2ccccc2)c(=O)c2c1nc1n2CCCN1C1CCCCC1	3.8	4.3%	9.2µM*	i	?
CC(C)(C)OC(=O)N1O[C@H]2C[C@@H]1[C@@H]1[C@@H]2N=NN1C12CC3CC(CC(C3)C1)C2	16.0	20.6µM*	-2.8%	i	i
Cc1cccc(NC(=S)NCCc2ccccc2)n1	16.0	?	-1.9%[9.22 µM]	i	?
Nc1ccc(O)c2c1C(=O)c1ccccc1C2=O	-56.9*	-84.7%	-37.4%	i	i
CCCS(=O)(=O)NC(=O)C1(C)CCN(C(=O)COc2ccc(Cl)cc2Cl)C1 (centres undefined)	22.9	nt	nt	i	i
CC(C)(C)c1cc(CCC(=O)NN)cc(C(C)(C)C)c1O	-1.6	1.6%	0.5%	i	i
COc1ccc(C(=O)/C=C/c2ccccc2F)c(OC(=O)c2ccc([N+](=O)[O-])cc2)c1	-101.2*	?	14.6µM*	?	?
O=C(c1ccc(S(=O)(=O)c2cccc(Cl)c2)c([N+](=O)[O-])c1)N1CCN(Cc2ccccc2)CC1	-98.9*	?	20.6µM*	?	?
CC(=O)Oc1c(C)c2c3c(c1OC(C)=O)[C@@H](C)CC[C@@H]3[C@@H](C)C[C@H]2C=C(C)C	-10.3	6.0%	25.9µM*	i	?
CN(C)c1ccc(/C=C(\Cl)c2nc3ccccc3s2)cc1	-7.4	?	7.31µM*	i	?
CC(C)(C)NC(=O)CN(Cc1ccc2c(c1)OCO2)C(=O)CNS(=O)(=O)c1ccccc1	17.6	-11.8%	-1.4%	i	i
COc1ccc(C(=O)C2CCCN(Cc3ccc(C#CCCO)cc3)C2)cc1F (centres undefined)	-53.1*	-1.2%	1.9%	i	i
COc1ccccc1C(CNC(=O)c1cccc(S(=O)(=O)NCc2ccccc2)c1)N(C)C (centres undefined)	-0.4	-65.7%	-2.7%	i	i
CCCC12CN3CC(C)(CN(C1)C3c1ccc(CC)cc1)C2=O (centres undefined)	nt	nt	nt	i	i
Cn1c(C(=O)OCC(=O)NCc2ccc(F)cc2)cc2occc21	8.5	-0.8%	2.91µM*	i	i
O=C(CCl)N(c1ccc(Cl)cc1)c1c[nH]c2ccccc12	-108.7*	20.6µM*	2.59µM*	?	18.4µM*
CCCN1CCN(C(=S)Nc2ccc([N+](=O)[O-])cc2)CC1	17.3	-10.8%	18.3%	i	20.6µM*
Cc1ccc(CN2CC(C(=O)NCCC3=CCCCC3)CC2=O)cc1 (centres undefined)	-2.3	8.6%	11.1%	i	i
COc1ccc(C(CNC(=O)c2cccc(S(=O)(=O)N3CCc4ccccc43)c2)N(C)C)cc1 (centres undefined)	-74.9*	?	?	?	i
CCOc1ccc(-c2nc(C#N)c(N3CCCCCC3)o2)cc1	-60.7*	-11.2%	1.3%	i	i
Cc1ccc(NC(=O)CN(C)C(=O)C(C)N2CCN(Cc3ccccc3C)CC2)cc1 (centres undefined)	-18.4	0.9%	0.0%	i	9.2µM*
Cn1c(/C=N/Nc2nc3ccccc3[nH]2)nc2ccccc21	7.5	?	7.6%	?	i
O=C1NC[C@H](CC2CCCCC2)N(CCc2cccc(F)c2)C1=O	-16.7	-0.3%	-3.8%	i	i
CC(NC(=O)c1cccc(NC(=O)c2nsc3ccccc23)c1)c1ccccc1 (centres undefined)	nt	nt	nt	i	i
SMILES	IL-1B inflam inh	SW480 rereplic	MCF10A rerep	KB-3-1 cytotox	KB-V1 MDR tox
CCCCn1c(=O)c2oc3ccccc3c2n(Cc2ccc(C)cc2)c1=O	nt	nt	nt	i	?
C[C@H](NC(=O)c1ccc(Cl)c(S(=O)(=O)N2CCOCC2)c1)c1nc2ccccc2[nH]1	0.6	9.7%	1.5%	i	i
CC(=O)c1ccc(N2CCN(C(=O)Nc3ccc(Cl)cc3)CC2)cc1	-9.3	-3.6%	12.8%	i	?
COc1cc(Cl)c(CN2CCC(CO)(CCOc3ccccc3)CC2)cc1OC	?	-25.3%	?	i	i
COc1cc2c(cc1OC)/C(=C/C(=O)c1cccc([N+](=O)[O-])c1)NCC2	-59.5*	5.4%	?	i	?
CCCn1c2ccc(F)cc2c2nnc(SCCN3CCCCC3)nc21	-29.9	?	?	i	i
CCN1CCC(Nc2ccnc3cc(Cl)ccc23)CC1	-5.7	0.6%	-2.9%	i	i
COc1ccc(OC)c(-c2csc(NC(=O)Cc3ccccc3F)n2)c1	-62.4*	?	20.6µM*	i	?
Cc1cc(F)cc(-c2cc(C(=O)NCc3ccco3)[nH]n2)c1	?	nt	nt	i	i
O=C(Nc1ccon1)C(Sc1ccccc1)c1ccccc1 (centres undefined)	0.0	2.8%	-0.6%	i	i
C/C(N)=C(/C#N)C(=O)COC(=O)CCCNC(=O)c1ccc(Cl)cc1	25.6	-7.1%	-15.7%	i	i
COC(=O)N1C(=O)[C@@](Cc2ccccc2)(c2ccccc2)N1C(=O)OC	-95.1*	?	?	i	i
COc1ccc(C2NC(=O)N(C)C3=C2C(=O)N(c2cccc(C(=O)O)c2)C3)cc1 (centres undefined)	nt	nt	nt	i	i
Clc1nc(CN2CCCCC2)nc2sc3c(c12)CCC3	nt	12.9%	?	?	?
O=C(NC1CCCCCC1)c1c(F)c(F)c(F)c(F)c1F	-90.8*	-2.2%	?	i	i
Cc1ccc2nc3sc(C(=O)NCc4ccco4)cc3cc2c1	nt	nt	nt	i	i
Cc1ccc(NC(=O)c2ccccc2O)cc1	-5.9	-12.7%[9.22 µM]	13.2%	i	i
CC(C)N(C(=O)CSc1ccc(S(=O)(=O)N2CCCCC2)cn1)c1ccccc1	-24.7	-10.1%	5.8µM*	?	i

Screening results (PubChem BioAssay)
